Screening data (PubChem)
RORg inh – inhibitors of mouse ROR gamma transcriptional activity; P51450; Drosophila S2 Gal4-RORgamma UAS-luciferase reporter, 20 h; Potency, µM (doses to about 53.6 µM), without a hit: at the highest dose activity change, negative = inhibition, usual class: inhibitors; actives 5.4% (n = 310,000); note: potency is the fitted concentration of half-maximal effect; nearly all actives have a fitted effect of over 60% in size
Target sequence (P51450 whole entry, looked up, the tested form may be a part): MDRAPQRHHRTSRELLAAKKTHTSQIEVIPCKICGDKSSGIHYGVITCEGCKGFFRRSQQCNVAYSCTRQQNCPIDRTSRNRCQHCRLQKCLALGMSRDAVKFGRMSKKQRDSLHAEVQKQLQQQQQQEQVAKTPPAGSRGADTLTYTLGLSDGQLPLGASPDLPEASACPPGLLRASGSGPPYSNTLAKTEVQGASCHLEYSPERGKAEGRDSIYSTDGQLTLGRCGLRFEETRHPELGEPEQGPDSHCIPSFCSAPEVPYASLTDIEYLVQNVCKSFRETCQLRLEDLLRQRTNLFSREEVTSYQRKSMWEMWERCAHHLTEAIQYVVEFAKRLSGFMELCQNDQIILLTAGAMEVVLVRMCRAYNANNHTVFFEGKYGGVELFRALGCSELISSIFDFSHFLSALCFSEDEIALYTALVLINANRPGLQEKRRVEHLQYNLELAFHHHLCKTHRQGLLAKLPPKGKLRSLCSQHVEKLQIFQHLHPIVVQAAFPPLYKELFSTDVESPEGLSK
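Schneider cells (Drosophila), stable Gal4 DBD–ROR gamma + UAS-luc; 1 hr cmpd preincubation; Cu2+ induction 700 uM final; 20 hr ambient; luminescence.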
TDP1 cell CPT – growth inhibition of DT40 Tdp1-/-;hTDP1 cells with camptothecin (screen for TDP1 inhibitors); AID 686979; actives 12% (n = 420,000); Potency, µM (titrated, usually from 46.2 µM), for the others: at the highest dose activity change, negative = growth inhibition, hits mostly inhibitors; chicken DT40 Tdp1-/-;hTDP1 cells + 20 nM CPT, ATP luminescence, 48 h; note: potency is the fitted concentration of half-maximal effect; nearly all actives have a fitted effect of over 55% in size
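Chicken DT40 Tdp1-/- cells complemented with human TDP1, 400 cells/well, exposed to compounds plus 20 nM camptothecin for at least 48 h at 37 C; viability read as ATP content by CellTiter-Glo luminescence.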
IL1B secr inh – blocks inflammasome-driven IL-1 beta release; THP-1 LPS/ATP IL-1B secretion, AlphaLISA, 16 h; active compounds read low; activity change, % at 57.5 µM; actives 4.7% (n = 360,000); in the data active = activity change below about -50%; inconclusive = mostly about -30% to -49%
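Secreted IL-1B measured by AlphaLISA bead assay after 16 h compound exposure of THP-1 cells; compounds (final up to 57.5 uM) added 1 h before LPS (250 ng/mL) and ATP (1.25 mM) stimulation; lower signal means less secretion.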
Gal4-VP16 FLuc – inhibits Gal4-VP16 luciferase reporter, ROR gamma counter-screen; Potency, µM (doses to about 53.6 µM), without a hit: top-dose activity, negative = inhibition, most hits filed as inhibitors; actives 3.5% (n = 310,000); AID 2546; Drosophila S2 Gal4-VP16 UAS-luciferase, luminescence, 20 h;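 note: Gal4-VP16 expression switched on by copper sulfate through the metallothionein promoter; potency is the fitted concentration of half-maximal effect; nearly all actives have a fitted effect of over 50% in size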
TDP1 cell noCPT – qHTS for Inhibitors of human tyrosyl-DNA phosphodiesterase 1 (TDP1): qHTS in cells in absence of CPT; DT40 Tdp1-/- hTDP1 cells, no CPT, ATP luminescence, 48 h; Potency, µM (highest dose often 46.2 µM), without a hit: top-dose activity change, negative = growth inhibition, usual class: inhibitors; actives 15% (n = 420,000); note: potency is the fitted concentration of half-maximal effect; nearly all actives have a fitted effect of over 55% in size
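A cellular qHTS used chicken DT40 cells lacking endogenous Tdp1 but carrying stably transfected human TDP1. Compounds were applied without camptothecin, and cell growth kinetics were judged by ATP-dependent luminescence after ≥48 hr.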
ELG1 DNA repair – ELG1-dependent DNA repair inhibition; HEK293T ELG1-luciferase reporter, luminescence, 16 h; DNA damage induced by 5-fluorouridine; AID 504467; actives 2.3% (n = 330,000); Potency, µM (series often up to 46.1 µM), for inactives: at the top dose activity change, negative = inhibition, hits mostly inhibitors; note: potency is the fitted concentration of half-maximal effect; nearly all actives have a fitted effect of over 55% in size
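DMSO vehicle served as the neutral condition. Each well held 2,000 cells given 5-fluorouridine plus compound; after 16 hr at 37 °C/5% CO2, ONE-Glo was added and luciferase measured 30 min later.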
* hit, by the source's call; ? = inconclusive; nt = no result shown; [ ] = remark or other dose. An excerpt weighted towards active compounds, which were near 21% of everything screened. Unless noted, calls come from the whole dose curve; as a rule, active = well fitted curve in the direction sought with a large enough effect; inconclusive = small, poorly fitted or top-dose-only effect, or another doubt; inactive = no such curve, though single readings can be large; an effect the other way counts as inactive or inconclusive. % is set by controls: 0 for no effect and ±100 for the full control effect.

SMILES	RORg inh	TDP1 cell CPT	IL1B secr inh	Gal4-VP16 FLuc	TDP1 cell noCPT	ELG1 DNA repair
COc1ccc(CNC(=O)CSc2nnc3c(n2)[nH]c2ccc(C)cc23)cc1	-27%	2%	31	-6%	6%	2%
COc1cc(OC)cc(C(=O)Nc2ccccc2-c2nnn(CC(=O)Nc3cc(C)on3)n2)c1	?	?	35	?	-27%	15%
CSc1nc(N)c(C(=O)N(c2ccccc2)c2ccccc2)s1	nt	?	2	nt	?	nt
Clc1cccc(Cc2c(-c3ccco3)nc3ccc(Br)cn23)c1	nt	?	-14	nt	23µM*	nt
CCc1cc(C(=O)Nc2nc(-c3ccccn3)cs2)sc1C	nt	4.6µM*	114	nt	2.9µM*	15%
Cc1[nH]n(-c2ccccc2)c(=O)c1-c1cccc(Cl)c1	1%	-24%	-8	-7%	-4%	-3%
O=C(OCc1ccccc1)/C(=C/c1cccc2ccccc12)NC(=O)c1ccccc1	17%	7%	15	-6%	?	-7%
O=C(Nc1ccccc1)[C@@]12C[C@@H]1/C(=N/O)c1ccccc1O2	?	?	nt	-15%	?	nt
O=C(Nc1ccccc1)c1ccc(S(=O)(=O)NCC2CCCO2)cc1 (configuration not stated)	?	-26%	9	2%	-23%	?
CCCn1c(CNC(=O)c2ccccc2)nc2ccccc21	10µM*	-10%	6	-2%	-2%	-7%
CCOc1ccc(Oc2c(/C=N/NC(=O)C3CC3)c(C)nn2-c2ccccc2)cc1	29%	?	6	-6%	15µM*	?
Cc1ccc(C)c(OCC(O)CN2CCC(C)CC2)c1C (configuration not stated)	-32%	?	24	-1%	21µM*	-12%
CCN(C(=O)COC(=O)CCOc1cc(C)ccc1C)c1c(N)n(Cc2ccccc2)c(=O)[nH]c1=O	nt	18µM*	5	nt	?	nt
C=CCC1(CC=C)CCCN1C(=O)C1CCC(=O)N(CCc2ccc(OC)cc2)C1 (configuration not stated)	?	12µM*	-4	-21%	10µM*	?
O=C(NCc1ccccn1)c1nc(Cn2ccc([N+](=O)[O-])n2)no1	-29%	1%	14	2%	-19%	1%
O=C(Nc1nc(-c2ccccn2)cs1)c1ccc([N+](=O)[O-])o1	?	4.1µM*	41	?	2.6µM*	?
CCCC(=O)N(CCN1CCOCC1)c1nc2c(C)cccc2s1	-26%	-27%	-51*	-1%	10%	-26%
COc1cccc(-c2nn(-c3ccccc3)cc2CN(C)Cc2ccon2)c1	-21%	-30%	-15	-13%	11µM*	?
S=c1[nH]nc(CCc2nc3ccccc3[nH]2)n1-c1cccc(Cl)c1	-9%	-1%	-16	-5%	-7%	-17%
CCCSCCCNC(=O)C1CCN(c2nn3cc(-c4ccc(F)cc4)nc3s2)CC1	nt	5.2µM*	nt	nt	?	nt
Cc1cc(C)c(OCCN2CCCC2)c(Cl)c1	-24%	-3%	-6	3%	-23%	-18%
COc1cccc(Cn2c(=O)n(CC3CCC(C(=O)NC(C)C)CC3)c(=O)c3sccc32)c1 (configuration not stated)	nt	-10%	nt	nt	3%	nt
O=C(NCCc1ccccc1)c1ccc(NC(=O)C2CCCC2)cc1	nt	-21%	-11	nt	-24%	nt
COc1ccc(C(=O)NC(=S)Nc2ccccc2N2CCCCC2)cc1[N+](=O)[O-]	?	12µM*	18	1µM*	6.5µM*	-29%
Cc1ccc(/C=N/NC(=O)c2ccc3c(c2)OCCO3)s1	5.6µM*	21µM*	16	?	21µM*	?
SMILES	RORg inh	TDP1 cell CPT	IL1B secr inh	Gal4-VP16 FLuc	TDP1 cell noCPT	ELG1 DNA repair
O=S(=O)(NCC(Nc1ccccc1)c1ccccc1)c1ccc(Cl)cc1 (configuration not stated)	25%	?	-79*	?	29µM*	2%
CCOc1ccc(S(=O)(=O)NN=C(C)c2cccnc2)cc1	nt	-1%	7	nt	19%	-1%
CCOC(=O)c1c(C)oc2ncnc(N3CCN(c4ccccc4F)CC3)c12	nt	18µM*	nt	nt	13µM*	nt
Cc1ccc(OCC(=O)NCCCNC(=O)c2ccncc2)cc1	0%	-4%	23	-16%	9%	15%
Cc1ccc(C)c(NNC(N)=S)c1	?	5%	-9	18µM*	-7%	10%
CC(C)Oc1cc(F)ccc1-c1cc(C(=O)Nc2ccc(C(C)C)cc2)[nH]n1	nt	18µM*	5	nt	15µM*	nt
O=C(c1ccccc1)N1CCN(c2ccc(Cl)cc2)CC1	37%	?	-3	-9%	?	?
CC(=O)Nc1ccc(SCCC2CCCCN2C)cc1 (configuration not stated)	17%	6%	-16	3%	1%	14%
CCc1c(C(=O)NNC(=S)NCC2CCCO2)csc1C (configuration not stated)	?	?	-15	?	?	-6%
O=c1oc(/C=C/c2ccc([N+](=O)[O-])s2)nc2ccccc12	nt	?	-62*	nt	?	?
COc1ccc2[nH]c3c(NCCN4CCCCC4)ncnc3c2c1	3%	nt	nt	-4%	nt	?
CC(=O)OCC1OC(C#Cc2ccccc2)C=CC1O (configuration not stated)	6%[10 µM]	nt	nt	3%[10 µM]	nt	nt
O=S(=O)(c1ccc2ccccc2c1)N1CCc2ccccc21	?	?	12	-17%	?	-12%
Cc1ccc(C(=O)N2CCN(c3ccc(C(F)(F)F)cn3)CC2)o1	nt	?	-2	nt	?	?
COc1ccc(CN2CCOc3ccc(CN4CCCCC4CO)cc3C2)c(OC)c1 (configuration not stated)	nt	4%[9.04 µM]	nt	nt	?	nt
C/C(=N\NC(=O)c1cc(C)oc1C)c1ccc2ccccc2c1	2.2µM*	?	-13	-29%	?	0%
N=C1C(c2ccccc2)=C(O)CN1CCCO	3%	?	7	-12%	23%	-18%
CCNc1ccc(C(=O)N/N=C/c2c(C)nn(-c3ccccc3)c2N2CCCC2)cc1[N+](=O)[O-]	-6%	18µM*	18	?	?	21µM*
Cc1sc2ncnc(OCC(=O)Nc3ccc4c(c3)OCCO4)c2c1C	21%	2%	18	0%	0%	11%
COC(=O)c1cc(CNC(=O)c2ccc(N(C)C)cc2)cc(NC(=O)c2ccccc2Cl)c1	nt	0%	nt	nt	-28%	nt
